Assay results reported in the supplement of paper PMC9694430.

These compounds were tested on LOC_OS05G30820-cb001 (assay: thermal shift delta Tm vs DMSO control; higher = stronger stabilization (binding)). Conditions: 12.5 µM; protein concentration 2 µM.
Procedure, shortened: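 Heating from 25°C to 95°C at 0.05°C/s, fluorescence was recorded for 19.5 μl wells of 2 μM E. coli-expressed, purified rice kinase domain in 100 mM potassium phosphate pH 7.5, 150 mM NaCl, 10% glycerol and 5 × SYPRO Orange with compound in DMSO. Boltzmann fits gave melting temperatures for this differential scanning fluorimetry assay. The shift reported is the mean of three replicates against the DMSO-only protein.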
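Also: purified Escherichia coli-expressed rice kinase domain construct.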

| SMILES | thermal shift delta Tm [°C] |
| --- | --- |
| C[C@@H]1COC(Nc2ccc3ncnc(Nc4ccc(OCc5nccs5)c(Cl)c4)c3c2)=N1 [Varlitinib] | 0.94 |
| COc1cc(Nc2ncc(F)c(Nc3ccc4c(n3)NC(=O)C(C)(C)O4)n2)cc(OC)c1OC | 1.19 |
| CC(C)n1nc(-c2ccc3oc(N)nc3c2)c2c(N)ncnc21 | 0.45 |
| Cc1cc(NC(=O)c2cccc(NC(=O)/C=C/CN(C)C)c2)ccc1Nc1nccc(-c2cccnc2)n1 | 0.57 |
| Nc1nccc(Oc2ccc(NC(=O)c3c[nH]cc(-c4ccc(F)cc4)c3=O)cc2F)c1Cl | 0.92 |
| COc1ccc(/C=C/C(=O)C2(C(=O)/C=C/c3ccc(OC)c(OC)c3)CCCCC2)cc1OC | 0.75 |
| CC(C)CC(=O)Nc1n[nH]c2c1CN(C(=O)C1CCN(C)CC1)C2(C)C | 0.53 |
